BCR signal inh – blocks chronic active B-cell receptor signaling; ABC-DLBCL IkBa-CBG/CBR reporter, luminescence ratio, 4 h; Potency, µM (doses to about 46.1 µM), usual class: inhibitors; 340,000 tested, 0.05% active; active = well fitted inhibition curve with a large enough effect in the signal ratio, with a control signal flat, not every such curve was filed as active; inconclusive = small, poorly fitted or top-dose-only effect, or effect the other way, or a change in a side signal; the % refers to the signal ratio
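Concentration-response series (up to 46 uM) were applied to TMD8 dual-reporter cells for 4 h at 37C with doxycycline. Green/red ratio, after filter-overlap correction, defined %Activity; red signal alone was normalised to basal cells and zero luminescence.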
Gal4-VP16 FLuc – inhibits Gal4-VP16 luciferase reporter, ROR gamma counter-screen. Potency, µM (doses to about 53.6 µM), usual class: inhibitors. 310,000 tested, 3.5% active. Drosophila S2 Gal4-VP16 UAS-luciferase, luminescence, 20 h;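 note: Gal4-VP16 expression switched on by copper sulfate through the metallothionein promoter; nearly all actives have a fitted effect of over 50% in size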
RORg inh – ROR gamma (mouse) transcription inhibition | Drosophila S2 Gal4-RORgamma UAS-luciferase reporter, 20 h | Potency, µM (top dose mostly 53.6 µM), most hits filed as inhibitors | 310,000 tested, 5.4% active; note: nearly all actives have a fitted effect of over 60% in size
Target sequence (P51450 whole entry, looked up, the tested form may be a part): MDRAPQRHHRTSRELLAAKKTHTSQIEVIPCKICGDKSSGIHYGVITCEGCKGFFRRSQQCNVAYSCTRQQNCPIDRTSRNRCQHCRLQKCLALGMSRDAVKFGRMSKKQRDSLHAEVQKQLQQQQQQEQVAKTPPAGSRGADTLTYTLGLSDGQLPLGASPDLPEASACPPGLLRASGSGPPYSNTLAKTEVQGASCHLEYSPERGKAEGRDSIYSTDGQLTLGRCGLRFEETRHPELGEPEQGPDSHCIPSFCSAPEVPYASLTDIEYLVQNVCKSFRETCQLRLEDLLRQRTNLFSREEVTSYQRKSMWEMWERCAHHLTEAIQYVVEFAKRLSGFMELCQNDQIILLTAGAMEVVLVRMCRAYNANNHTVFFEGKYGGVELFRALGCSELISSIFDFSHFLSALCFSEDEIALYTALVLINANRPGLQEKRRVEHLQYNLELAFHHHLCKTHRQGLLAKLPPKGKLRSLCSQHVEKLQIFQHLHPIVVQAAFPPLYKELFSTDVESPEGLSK
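Stable Schneider cell line, Gal4 DNA-binding domain fused to ROR gamma, UAS-luciferase. Cmpd 1 hr RT → CuSO4 700 uM final → 20 hr RT → luciferase reagent 10 min → luminescence.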
Giardia killer – Giardia lamblia killing; activity change, % at 7.66 µM, hits read low; Giardia lamblia trophozoite viability; 340,000 tested, 0.15% active; in the data active = activity change below about -80%; inconclusive = between about -30% and that limit;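 note: parasites exposed to compound for two days anaerobically before the ATP read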
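ATP-content bioluminescence gauges trophozoite survival. Cells (100/well) receive compound and incubate anaerobically for 48 hrs at 37 deg C; detection reagent follows for 15-30 min at room temperature.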
MCF10A rerep – induces DNA re-replication in MCF 10a normal breast cells; MCF 10A DNA re-replication, Hoechst nuclear intensity, 48 h; Potency, µM (series often up to 46.1 µM), actives largely listed as activators; 350,000 tested, 2.9% active; note: nearly all actives have a fitted effect of over 50% in size
SW480 rereplic – induces DNA re-replication in SW480 colon adenocarcinoma cells. SW480 DNA re-replication, Hoechst DNA content imaging, 48 h. Potency, µM (top dose mostly 46.1 µM), actives largely listed as activators. 340,000 tested, 1.8% active; note: nearly all actives have a fitted effect of over 55% in size
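First, 250 cells per well were seeded. Next, compound or vehicle (23 nL) was pinned in, plates sat 48 hr at 37 C. Finally Hoechst was added for 40 min before fluorescence scanning.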
Large screens that a line does not name were inactive. This is a sample that favours compounds with a hit; in the whole collection about 8.3% have one here. Unless noted, calls come from the whole dose curve; as a rule, active = well fitted curve in the direction sought with a large enough effect; inconclusive = small, poorly fitted or top-dose-only effect, or another doubt; inactive = no such curve, though single readings can be large; an effect the other way counts as inactive or inconclusive.

O=C(c1ccc([N+](=O)[O-])o1)N1CCc2ccccc2C1	Giardia killer -86, SW480 rereplic inconclusive
Oc1c(CN2CCc3ccccc3C2)cc(Cl)c2cccnc12	BCR signal inh inconclusive, Gal4-VP16 FLuc 1.1µM, RORg inh 0.79µM, MCF10A rerep inconclusive
Cc1ccc(/C=N/Nc2cn[nH]c(=O)n2)o1	BCR signal inh inconclusive, RORg inh inconclusive
Cc1ccc(N2C(=O)N3[C@H](c4ccc(F)cc4)[C@@H]4C(=O)N(C5CCCCC5)C(=O)[C@@H]4[C@]3(Cc3ccccc3)C2=O)cc1	none
Cc1cc(C)n2nc(C(=O)OCC(=O)N(C)Cc3ccccc3)nc2n1	none (no result: Gal4-VP16 FLuc, RORg inh)
CC(=O)c1c(C)[nH]c(C(=O)Nc2cccc(S(=O)(=O)N(C)c3ccccc3)c2)c1C	BCR signal inh inconclusive, MCF10A rerep 23µM, SW480 rereplic 23µM
O=[N+]([O-])c1c(NCCCO)cc(Sc2ccc(Cl)cc2)c2nonc12	BCR signal inh inconclusive, Gal4-VP16 FLuc 5µM, RORg inh 5µM, MCF10A rerep 13µM
COc1ccc(S(=O)(=O)Nc2ccccc2C)cc1	MCF10A rerep 20.6µM, SW480 rereplic 13µM
Cc1ccc(CNC(=O)Cc2ccc(-c3ccccc3)cc2)cc1	BCR signal inh inconclusive, MCF10A rerep inconclusive, SW480 rereplic 1.16µM
CN(NC(=O)Nc1ccccc1)c1cnn(C)c(=O)c1Cl	MCF10A rerep 2.31µM
CCNS(=O)(=O)c1ccc(NS(=O)(=O)c2cc(C)ccc2C)cc1	BCR signal inh inconclusive
COc1ccc(C(=O)Nc2nc3cc4c(cc3s2)OCCO4)c(OC)c1	BCR signal inh inconclusive, Gal4-VP16 FLuc 0.398µM, RORg inh 0.0282µM, MCF10A rerep 4.11µM
Cc1cccc(-n2c(-c3ccncc3)n[nH]c2=S)c1	RORg inh inconclusive
Cc1cc(C)cc(OCC(O)Cn2nc(C)cc2C)c1 (stereo not drawn)	none
CCC(=O)Nc1cccc(C(=O)/C=C/c2ccc(F)cc2)c1	BCR signal inh inconclusive, Gal4-VP16 FLuc inconclusive, RORg inh inconclusive, MCF10A rerep inconclusive, SW480 rereplic 10.3µM
NC(=O)CSc1nnc(-c2cc3ccccc3o2)n1Cc1ccccc1	RORg inh inconclusive
COC(=O)c1c[nH]c2c1-c1cc(C(=O)OCc3ccccc3)n(S(=O)(=O)c3ccc(C)cc3)c1C(=O)C2=O	SW480 rereplic inconclusive (no result: BCR signal inh, Gal4-VP16 FLuc, RORg inh)
OB(O)c1cc2ccccc2o1	RORg inh inconclusive (no result: BCR signal inh, MCF10A rerep, SW480 rereplic)
CCOc1ccc(-n2c(CCc3ccccc3)n[nH]c2=S)cc1	BCR signal inh inconclusive, Gal4-VP16 FLuc inconclusive, RORg inh inconclusive
Cc1cccc(N(CC(=O)NC2CCCC2)C(=O)c2csnn2)c1C	none
COc1ccc(OC)c(/C=C/C(=O)N(C)CC(=O)Nc2ccc(N3CCOCC3)cc2)c1	BCR signal inh inconclusive (no result: Gal4-VP16 FLuc, RORg inh)
Clc1cc(Cl)c(Cl)cc1Cl	none
CCc1c(C)nc(Nc2nc(C)c3ccc(OC)cc3n2)[nH]c1=O	none
Cc1cc(N2CCCC2)c(F)cc1/C=C\[N+](=O)[O-]	MCF10A rerep inconclusive, SW480 rereplic 29µM
C/C(=N/NC(=O)c1ccc(Cl)s1)c1cccnc1	BCR signal inh inconclusive, Gal4-VP16 FLuc inconclusive, RORg inh 13µM
COc1cccc(F)c1C(C[N+](=O)[O-])c1c(N)n(C)c(=O)n(C)c1=O (stereo not drawn)	BCR signal inh inconclusive, Gal4-VP16 FLuc 11.2µM, RORg inh 7.08µM, MCF10A rerep 7.31µM, SW480 rereplic 4.11µM
CC1CCN(S(=O)(=O)c2ccc(NC(=O)CN3CCCC3)cc2)CC1	MCF10A rerep 9.2µM
O=C(O)c1ccccc1OCc1nc2ccccc2s1	BCR signal inh inconclusive
Cc1ccc(NC(=O)CN2C(=O)NC(C)(c3ccc(Cl)cc3)C2=O)cc1 (stereo not drawn)	none
COCCn1c(-c2ccc(-c3ccc([N+](=O)[O-])cc3Br)o2)nc2c1c(=O)[nH]c(=O)n2CC(C)C	MCF10A rerep 18µM
COc1cc([N+](=O)[O-])cc(/C=C2/SC(=S)N(Cc3ccccc3)C2=O)c1O	Gal4-VP16 FLuc 5.01µM, RORg inh inconclusive, MCF10A rerep inconclusive
Cc1cc(N2CCN(C)CC2)nc2ccc(NC(=S)NCCN3CCc4ccccc4C3)cc12	Gal4-VP16 FLuc inconclusive, RORg inh inconclusive, MCF10A rerep inconclusive, SW480 rereplic inconclusive
COc1ccc(-c2noc(C)c2-c2ccc3ccccc3n2)c(O)c1	MCF10A rerep inconclusive, SW480 rereplic 4.61µM
